# This excerpt belongs to a sample that is enriched for hits.
# CHX counter = affects cycloheximide protein synthesis inhibition readout, counter-screen. cell reporter, cycloheximide protein synthesis inhibition counterscreen. max response, %. 12% of 300,000 active. AID 2314; in the data active = max response mostly above about 13%, no sharp cut-off; inactive = mostly below about 14%; note: read at 38.3 µM for the half of the compounds with a filed dose
# TbPYK inhibitor = T. brucei pyruvate kinase inhibition; TbPYK enzyme, Kinase-Glo Plus ATP luminescence, 45 min; Potency, µM (top dose mostly 76.8 µM), usual class: inhibitors; 0.12% of 410,000 active; AID 624173; note: nearly all actives have a fitted effect of over 50% in size
#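 In this concentration-response screen, enzyme-free wells defined baseline while DMSO plates tracked drift. Each reaction combined TbPYK, substrate, compound and 130 uM ADP for 45 min at room temperature. Kinase-Glo Plus luminescence gave the signal.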
# Giardia FBPA inh = Giardia lamblia aldolase inhibition; purified Giardia FBPA; A8B2U2; Potency, µM (top dose mostly 59.6 µM), most hits filed as inhibitors; 0.71% of 290,000 active; AID 2451; note: nearly all actives have a fitted effect of over 55% in size
# Target sequence (A8B2U2 whole entry, looked up): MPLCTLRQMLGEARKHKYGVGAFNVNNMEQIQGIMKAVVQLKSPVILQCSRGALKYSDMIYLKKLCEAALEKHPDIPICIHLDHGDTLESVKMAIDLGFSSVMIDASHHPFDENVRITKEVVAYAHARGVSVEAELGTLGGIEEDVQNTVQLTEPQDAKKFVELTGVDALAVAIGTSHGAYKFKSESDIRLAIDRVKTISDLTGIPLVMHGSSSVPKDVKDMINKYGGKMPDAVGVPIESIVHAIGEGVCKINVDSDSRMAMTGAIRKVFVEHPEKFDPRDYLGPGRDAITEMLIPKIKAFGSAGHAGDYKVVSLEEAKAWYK
#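 Giardia FBPA (40 nM reagent) was preincubated 10 min at RT with compound (up to 57.5 uM final), then substrate plus GAPDH/TPI/NAD/arsenate coupling system with diaphorase/resazurin was added; resorufin fluorescence (525/598 nm) was read after 20 min.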
# RE007 growth inh = less growth of the S. pombe RE007 Vpr strain; S. pombe RE007 Vpr strain, BacTiter-Glo ATP luminescence, 24 h; Potency, µM (doses to about 92.2 µM), most hits filed as inhibitors; 0.21% of 360,000 active; active = well fitted falling curve with a large enough effect; inconclusive = small, poorly fitted or top-dose-only effect; inactive = no such curve, though single readings can be large or run the other way; note: nearly all actives have a fitted effect of over 50% in size
#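 Fission yeast RE007 carrying one integrated HIV-1 vpr copy, seeded at OD 0.01 in PMG+AL medium with 23 nL pinned compound. Grown 24 h at 30 degrees; viability read by BacTiter-Glo luminescence after 5 min.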
# LmPK inh = LmPK (Leishmania mexicana) enzyme inhibition | Potency, µM (highest dose often 57.5 µM), usual class: inhibitors | AID 1721 | 0.37% of 290,000 active | Q27686 | purified LmPK, Kinase-Glo ATP luminescence, 1 h
#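 ATP generated from ADP (0.1 mM) and PEP (0.5 mM) by 0.1 nM LmPK over 1 h at room temperature (pH 7.2 imidazole buffer) was detected by coupled luciferase luminescence. Values were normalized to uninhibited and no-enzyme wells.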
# Shiga inhibitor = blocks Shiga toxin action in Vero cells. 9.2% of 290,000 active. Vero cells, Shiga toxin protein synthesis inhibition reporter. inhibition, % at 38.7 µM. AID 2315; in the data active = inhibition mostly above about 28%, no sharp cut-off; inactive = mostly below about 43%
# Numbers stand for hits; 0 = inactive; ? = inconclusive; - = no result shown; + = active, no number; [ ] = remark or other dose. Unless noted, calls come from the whole dose curve; as a rule, active = well fitted curve in the direction sought with a large enough effect; inconclusive = small, poorly fitted or top-dose-only effect, or another doubt; inactive = no such curve, though single readings can be large; an effect the other way counts as inactive or inconclusive.
SMILES,CHX counter,TbPYK inhibitor,Giardia FBPA inh,RE007 growth inh,LmPK inh,Shiga inhibitor
Cc1ccc(CNC(=O)C(=O)NCC(c2cccs2)S(=O)(=O)c2cccs2)cc1 (stereo not given),-,0,-,-,-,-
CC(C)OC(=O)c1c(N)n(Cc2ccco2)c2nc3ccccc3nc12,0,0,?,0,0,0
C=CCNC(=O)C1CC(=O)N(c2ccc(OCc3ccccc3Cl)cc2)C1 (stereo not given),33,0,0,0,0,33
COc1ccc(-n2nc3ccc(NC(=O)c4ccc(C#N)cc4F)cc3n2)cc1Cl,-,0,-,-,-,-
CC(C)OC(=O)c1ccc(NC(=O)c2cncc(Br)c2)cc1,20,0,0,0,0,0
Cc1nn(CCc2n[nH]c(=S)n2-c2ccc(F)cc2)c(C)c1[N+](=O)[O-],0,10µM,0,0,?,0
O=C(C=C(C(=O)c1ccccc1)c1ccccc1)c1ccccc1,-,0,-,0,-,-
Cc1ccc(-n2c(CCc3ccccc3)n[nH]c2=S)cc1C,0,?,0,0,14µM,-
COc1ccc(-n2nc3ccc(NS(C)(=O)=O)cc3n2)cc1Cl,9.6,0,0,0,0,35
CS(=O)(=O)c1ccc(-c2sc3ccccc3c2C(=O)NCCCN2CCOCC2)cc1,-,0,-,0,-,-
O=C1CC(c2nnc(Cc3ccc(F)cc3)o2)CN1c1ccccc1 (stereo not given),-,0,-,-,-,-
CN(CC(=O)Nc1ccccc1Cl)C(=O)COC(=O)c1nc(Cl)c(Cl)c(Cl)c1Cl,45.2,0,0,0,0,52.5
Cc1ccc(NC(=O)Nn2cnnc2)c(C)c1,0,0,0,0,0,0
Cc1ccccc1NC(=S)NCc1cccn1C,0,0,0,0,0,0
Nc1nc2ccccc2[nH]1,0,0,0,0,0,0
COc1ccc(C(=O)O/N=C(\N)c2ccccn2)c(OC)c1,29.2,0,0,0,?,0
O=C(/C=C/c1ccc(O)cc1)c1ccccc1,39,?,0,50µM,13µM,75
COc1ccc(OC)c(C2C(C(=O)N3CCCCC3)=C(C)Nc3nc4ccccc4n32)c1 (stereo not given),-,0,-,-,-,-
Cc1nn(CCCC(=O)NCCc2ccc(Cl)cc2)c(=O)c2c1sc1ccccc12,-,0,-,-,-,-
O=C(Nc1ccc2ncccc2c1)c1ccccc1Br,38,0,?,0,0,41
Cc1ncc(CC(=O)n2cc(C(=O)c3cc(F)ccc3O)cn2)s1,34,0,0,0,0,45
COc1cccc(CN2C(=O)C3(SCC(=O)N3c3cc(C)cc(C)c3)c3ccccc32)c1 (stereo not given),-,0,-,-,-,-
O=C(CSc1nc2ccccc2n1Cc1cccc(Cl)c1)N1CCN(c2ccc(F)cc2)CC1,-,0,-,-,-,-
Cc1ccc(S(=O)(=O)Nc2cccc(-c3ccc(N4CCCCCC4)nn3)c2)c(C)c1,42,0,-,0,0,88
O=C(Nc1ccncc1)c1cc([N+](=O)[O-])ccc1Cl,-,-,0,-,-,-
SMILES,CHX counter,TbPYK inhibitor,Giardia FBPA inh,RE007 growth inh,LmPK inh,Shiga inhibitor
COc1cc(NCc2ccccc2O)c2ncccc2c1,20,0,0,0,0,0
O=C(NNc1nc(-c2ccc(Cl)cc2)cs1)c1ccco1,38.8,0,0,0,0,41.0
Cc1ccc(Cn2c(=O)sc3ccccc3c2=O)cc1,0,0,0,0,0,0
Cc1ccc(Cl)cc1N1CCN(C2(c3ccccc3)C(=O)c3ccccc3C2=O)CC1,-,0,-,-,-,-
CCN(CC)Cc1cc(O)c(CN(CC)CC)cc1O,0,10µM,5.6µM,0,0,0
COc1ccccc1C(=O)Nc1ccc(Cc2ccncc2)cc1,12.9,0,0,0,0,0
O=C(NCCc1csc(-c2ccc(C(F)(F)F)cc2)n1)c1ccc(F)c(F)c1,-,0,-,-,-,-
CC1/C=C/C=C/C=C/C=C/C=C/C=C/C=C/C(OC2OC(C)C(O)C(N)C2O)CC2O[C@@](O)(CC(O)CC(O)C(O)CCC(O)CC(O)CC(=O)OC(C)[C@H](C)C1O)CC(O)C2C(=O)O (stereo not given in full),-,-,0,-,-,-
O=C(N/N=C/c1cccc2ccccc12)c1cc2ccccc2o1,0,0,0,0,0,0
CCCOc1ccc(N)cc1N,0,0,0.4µM,0,0,0
CC1CC=CC2C1C(=O)N(Cc1ccccc1)C2c1ccc(F)c(/C=C/c2ccccc2)c1 (stereo not given),0,-,0,-,-,0
Cc1ccc(C(=O)O/N=C(\N)c2ccccn2)cc1,0,?,0,?,14.1µM,0
CN(C)C(=O)c1ccc(NC(=O)c2cncc(Br)c2)cc1,0,0,0,0,?,+
O=C(COC(=O)COc1ccc2ccccc2c1)NCC(F)(F)F,0,0,0,0,0,0
Fc1ccc(CSc2nc3ccccc3[nH]2)cc1,49,0,0,?,22µM,132
Cn1cc(Br)c(C(=O)Nc2sc3c(c2C(N)=O)CCC3)n1,30,0,0,0,0,52
COC(=O)c1cc2c(ccn2-c2ccc(F)cc2)n1Cc1ccc(C#N)cc1,0,0,0,0,0,0
CC(C)Oc1ccc(CCc2n[nH]c(=S)n2-c2ccccc2)cc1,0,?,0,0,14µM,0
CS(=O)(=O)N1CCCc2cc(C(=O)Nc3cccc(C(F)(F)F)c3)ccc21,-,0,-,-,-,-
Cc1cc(OC(=O)N(C)C)nc(-c2ccc(C)c(Cl)c2)n1,0,0,0,0,0,39
CCN(c1ccccc1)S(=O)(=O)c1cc(NC(=O)Nc2ccccc2C#N)ccc1Cl,0,0,0,0,0,0
CC(C)(C)C(=O)OCc1nc(-c2ccc(F)cc2)cs1,42,0,0,0,0,92
CCCCc1ccc(NC(=S)N2CCCC2)cc1,48,0,-,0,0,69
CCCc1c(O)nc(SC2CC(=O)N(c3ccc(C)c(Cl)c3)C2=O)[nH]c1=O (stereo not given),-,0,-,?,-,-
COc1ccc(CCNC(=O)CSC2=Nc3ccccc3C3=NC(CCC(=O)NCc4ccccc4)C(=O)N23)cc1OC (stereo not given),-,0,-,-,-,-
SMILES,CHX counter,TbPYK inhibitor,Giardia FBPA inh,RE007 growth inh,LmPK inh,Shiga inhibitor
COc1cccc(OCc2ccc(Cl)cc2)c1C#N,44.3,0,0,0,0,80.5
O=C(NNc1nc(-c2ccccc2)cs1)c1ccco1,12.5,0,0,0,0,0
COc1ccc([N+](=O)[O-])cc1C(=O)Nc1ccc(Cc2ccncc2)cc1,13.1,0,0,0,0,0
COc1ccc(CC(=O)NCc2n[nH]c(=S)n2-c2ccccc2)cc1,0,?,0,0,0,0
CC(=O)c1cccc(OCc2cc(C(=O)N3CC4C[C@@H]5CC3C[C@H](C4)C5)no2)c1,29,0,-,0,0,0
O=C(/C=C/c1ccc(N2CCC(c3ccccc3)=N2)cc1)c1ccccc1,39,0,0,0,0,80
Cc1nn(CCc2n[nH]c(=S)n2-c2ccc(F)c(Cl)c2)c(C)c1[N+](=O)[O-],0,6.3µM,0,0,?,0
CC(C)(C)C(=O)OCc1nc(-c2ccc3c(c2)OCCO3)cs1,54,0,0,0,0,114
COc1ccc(C(=O)COC(=O)c2ccccn2)c(OC)c1,-,0,-,0,-,-
Cc1ccc(S(=O)(=O)Nc2ccc(-c3ccc(N4CCCCCC4)nn3)cc2)c(C)c1,-,0,-,-,-,-

# Screening results from PubChem BioAssay.
